Experimental findings from PubChem BioAssay (NCI) are described below.

A short description of experiment [1]: NCI Yeast Anticancer Drug Screen. Data for the rad50 strain (AID 155).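 Note: 0% = growth of vehicle-only cultures of the same strain.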 The settings on record: S. cerevisiae rad50 strain growth inhibition, active compounds read high. Summed up:
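A DNA repair-deficient yeast mutant serves as the test organism; compound-induced growth inhibition is calculated against vehicle-treated cells.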

The nature of experiment [2]: NCI Yeast Anticancer Drug Screen. Data for the mec2-1 strain (AID 157). The settings on record: S. cerevisiae mec2-1 strain, active compounds read high. Summed up: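 Mutant yeast (mec2-1) grown with compound; growth inhibition relative to vehicle control reported.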
Experiment [3] is described as follows: NCI Yeast Anticancer Drug Screen. Data for the sgs1 mgt1 strain (AID 161).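 Note: 0% = growth of cultures given vehicle only.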 To be noted: S. cerevisiae sgs1 mgt1 strain, active compounds read high. Summed up:
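Growth of a repair-deficient yeast mutant was monitored after compound treatment and expressed as inhibition relative to vehicle-treated cultures.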

Experiment [4] in a line: NCI Yeast Anticancer Drug Screen. Data for the cln2 rad14 strain (AID 165).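 Note: 0% = growth equal to vehicle treated cultures.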 To be noted: S. cerevisiae cln2 rad14 strain, active compounds read high. The method in brief:
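Readout is yeast growth inhibition versus vehicle-treated controls, using a strain with cln2 and rad14 alterations exposed to compound.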

Experiment [5] in a line: NCI Yeast Anticancer Drug Screen. Data for the bub3 strain (AID 167). To be noted: S. cerevisiae bub3 mutant strain, active compounds read high. The method in brief: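 Inhibition values come from growth of compound-treated mutant yeast normalised to vehicle-treated controls.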
The nature of experiment [6]: NCI Yeast Anticancer Drug Screen. Data for the mlh1 rad18 strain (AID 175). The settings on record: S. cerevisiae mlh1 rad18 strain growth inhibition, active compounds read high. Summed up: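 Genetically defined yeast (DNA repair-deficient) exposed to compounds; growth inhibition determined relative to vehicle.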
Where [7] appears, read: at 5.0 µM (retest, dose inferred, filed as 0.5).
Where [8] appears, read: at 50.0 µM (retest, dose inferred, filed as 5.0).

This is part of a sample that, as a whole, favours compounds with a hit. Of some 79,000 tested, about 15% had one in any assay. Unmarked numbers belong to inactive results. Activity calls are given as the source filed them. Cut-off read from the data, not from the text of the source: active = growth inhibition above about 70%; inactive = the rest.

`COC(=O)C(=O)C(=O)C1CCCC(c2ccccc2)C1=O` (stereo not given): the growth inhibition in experiment [1] (setting [7]) is 1%; in experiment [1] (setting [8]), 96% (active); in experiment [1] (at 50.0 µM), 96.3% (active); in experiment [2] (setting [7]), 0%; in experiment [2] (setting [8]), 97% (active); in experiment [2] (at 50.0 µM), 98% (active). Besides, the growth inhibition in experiment [3] (setting [7]) is 1%; in experiment [3] (setting [8]), 53%; in experiment [3] (at 50.0 µM), 71.6% (active); in experiment [4] (setting [7]) it was 2%; in experiment [4] (setting [8]) it was 98% (active); in experiment [4] (at 50.0 µM) it was 94.8% (active). The growth inhibition in experiment [5] (setting [7]) is -11%; in experiment [5] (setting [8]), 98% (active); in experiment [5] (at 50.0 µM), 97.8% (active); in experiment [6] (setting [7]), -10%; in experiment [6] (setting [8]), 97% (active); in experiment [6] (at 50.0 µM), 96.4% (active).
On to `CN(CCO)CCn1cnc2c1c(=O)n(C)c(=O)n2C`, for which the growth inhibition was -7% in experiment [1] (setting [7]); 5% in experiment [1] (setting [8]); -36.7% in experiment [1] (at 50.0 µM); -8% in experiment [2] (setting [7]); 9% in experiment [2] (setting [8]); -13.9% in experiment [2] (at 50.0 µM). The growth inhibition in experiment [3] (setting [7]) was 7%; in experiment [3] (setting [8]), -2%; in experiment [3] (at 50.0 µM) it was 1.65%; in experiment [4] (setting [7]), -15%; in experiment [4] (setting [8]) it was -12%; in experiment [4] (at 50.0 µM) it was -21.8%. Moreover, the growth inhibition was -4% in experiment [5] (setting [7]); 9% in experiment [5] (setting [8]); -7.15% in experiment [5] (at 50.0 µM); -11% in experiment [6] (setting [7]); -1% in experiment [6] (setting [8]); -5.9% in experiment [6] (at 50.0 µM).
Turning to `COc1ccc(C(c2ccc(OC)cc2)c2ccccc2C(=O)O)cc1`, the growth inhibition in experiment [1] (setting [7]) is -5%; in experiment [1] (setting [8]) it was 64%; in experiment [1] (at 50.0 µM), 37.8%; in experiment [2] (setting [7]), -14%; in experiment [2] (setting [8]), 31%; in experiment [2] (at 50.0 µM), 27.1%. The growth inhibition was 16% in experiment [3] (setting [7]); 48% in experiment [3] (setting [8]); 35.1% in experiment [3] (at 50.0 µM); 18% in experiment [4] (setting [7]); 39% in experiment [4] (setting [8]); 35.9% in experiment [4] (at 50.0 µM). Further, the growth inhibition in experiment [5] (setting [7]) is 20%; in experiment [5] (setting [8]), 56%; in experiment [5] (at 50.0 µM), 18.1%; in experiment [6] (setting [7]), 41%; in experiment [6] (setting [8]), 73% (active); in experiment [6] (at 50.0 µM), 54.9%.
On to `NC(=Nc1ccccc1)c1ccc2c(c1)c1c(n2Cc2ccccc2)CCCC1`, for which the growth inhibition is -9% in experiment [1] (setting [7]); 99% (active) in experiment [1] (setting [8]); 99.3% (active) in experiment [1] (at 50.0 µM); -7% in experiment [2] (setting [7]); 97% (active) in experiment [2] (setting [8]); 99.2% (active) in experiment [2] (at 50.0 µM). The growth inhibition in experiment [3] (setting [7]) is -5%; in experiment [3] (setting [8]), 99% (active); in experiment [3] (at 50.0 µM), 99.6% (active); in experiment [4] (setting [7]), -5%; in experiment [4] (setting [8]), 94% (active); in experiment [4] (at 50.0 µM), 94.9% (active). The growth inhibition is -2% in experiment [5] (setting [7]); 92% (active) in experiment [5] (setting [8]); 98.2% (active) in experiment [5] (at 50.0 µM); -1% in experiment [6] (setting [7]); 99% (active) in experiment [6] (setting [8]); 99.7% (active) in experiment [6] (at 50.0 µM).
`CC(C)(C)c1ccc(-c2nnc(SCc3ccc(Cl)cc3)n2-c2cccc(C(F)(F)F)c2)cc1`: the growth inhibition in experiment [1] (setting [7]) is -14%; in experiment [1] (setting [8]), -34%; in experiment [1] (at 50.0 µM) it was 52.6%; in experiment [2] (setting [7]), -20%; in experiment [2] (setting [8]), -26%; in experiment [2] (at 50.0 µM), 5.9%. The growth inhibition was -13% in experiment [3] (setting [7]); -30% in experiment [3] (setting [8]); -3.2% in experiment [3] (at 50.0 µM); 9% in experiment [4] (setting [7]); -14% in experiment [4] (setting [8]); -20.9% in experiment [4] (at 50.0 µM). For the same compound, the growth inhibition in experiment [5] (setting [7]) is 7%; in experiment [5] (setting [8]), -9%; in experiment [5] (at 50.0 µM), 14.4%; in experiment [6] (setting [7]), -28%; in experiment [6] (setting [8]), -29%; in experiment [6] (at 50.0 µM), -19.6%.
Consider `NC(=S)Nc1c(Br)cc(Br)cc1Br`, for which the growth inhibition is -1% in experiment [1] (setting [7]); 91% (active) in experiment [1] (setting [8]); 62.5% in experiment [1] (at 50.0 µM); 1% in experiment [2] (setting [7]); 90% (active) in experiment [2] (setting [8]); 33.5% in experiment [2] (at 50.0 µM). In addition, the growth inhibition in experiment [3] (setting [7]) is -1%; in experiment [3] (setting [8]), 84% (active); in experiment [3] (at 50.0 µM), 34.8%; in experiment [4] (setting [7]), 3%; in experiment [4] (setting [8]), 88% (active); in experiment [4] (at 50.0 µM) it was 23.1%. Also, the growth inhibition in experiment [5] (setting [7]) is -6%; in experiment [5] (setting [8]) it was 80% (active); in experiment [5] (at 50.0 µM) it was 74% (active); in experiment [6] (setting [7]) it was 2%; in experiment [6] (setting [8]) it was 88% (active); in experiment [6] (at 50.0 µM), 47%.
`COC12C(COC(N)=O)C3=C(C(=O)C(C)=C(N)C3=O)N1CC1C2N1C(=O)c1ccc(Cl)cc1` (stereo not given): the growth inhibition in experiment [1] (setting [7]) was 12%; in experiment [1] (setting [8]), 57%; in experiment [1] (at 50.0 µM) it was 43.3%; in experiment [2] (setting [7]), 15%; in experiment [2] (setting [8]), 75% (active); in experiment [2] (at 50.0 µM), 50.1%. For the same compound, the growth inhibition in experiment [3] (setting [7]) was 20%; in experiment [3] (setting [8]), 81% (active); in experiment [3] (at 50.0 µM), 65.5%; in experiment [4] (setting [7]), 3%; in experiment [4] (setting [8]), 72% (active); in experiment [4] (at 50.0 µM), 46.4%. In addition, the growth inhibition in experiment [5] (setting [7]) was 3%; in experiment [5] (setting [8]), 50%; in experiment [5] (at 50.0 µM), 43.4%; in experiment [6] (setting [7]), 25%; in experiment [6] (setting [8]), 86% (active); in experiment [6] (at 50.0 µM), 71.1% (active).
For the compound `O/N=C1/CCCC/C1=C/c1ccc(Cl)cc1`, the growth inhibition in experiment [1] (setting [7]) was -152%; in experiment [1] (setting [8]) it was -124%; in experiment [1] (at 50.0 µM) it was 82.7% (active); in experiment [2] (setting [7]) it was -48%; in experiment [2] (setting [8]), -53%; in experiment [2] (at 50.0 µM), 53.4%. The growth inhibition was -63% in experiment [3] (setting [7]); -23% in experiment [3] (setting [8]); 74% (active) in experiment [3] (at 50.0 µM); -57% in experiment [4] (setting [7]); -62% in experiment [4] (setting [8]); 64.8% in experiment [4] (at 50.0 µM). The growth inhibition in experiment [5] (setting [7]) is -66%; in experiment [5] (setting [8]), -78%; in experiment [5] (at 50.0 µM) it was 65.5%; in experiment [6] (setting [7]) it was -144%; in experiment [6] (setting [8]), -111%; in experiment [6] (at 50.0 µM) it was 80% (active).
As for `CN(C)c1ccc(C(c2ccc(N(C)C)cc2)c2ccc3c(c2)OCO3)cc1`, the growth inhibition is 98% (active) in experiment [1] (setting [7]); 66% in experiment [1] (setting [8]); 95% (active) in experiment [1] (at 50.0 µM); 99% (active) in experiment [2] (setting [7]); 62% in experiment [2] (setting [8]); 94% (active) in experiment [2] (at 50.0 µM). The growth inhibition was 97% (active) in experiment [3] (setting [7]); 85% (active) in experiment [3] (setting [8]); 95.8% (active) in experiment [3] (at 50.0 µM); 98% (active) in experiment [4] (setting [7]); 32% in experiment [4] (setting [8]); 88.8% (active) in experiment [4] (at 50.0 µM). Moreover, the growth inhibition in experiment [5] (setting [7]) was 99% (active); in experiment [5] (setting [8]) it was 81% (active); in experiment [5] (at 50.0 µM) it was 90% (active); in experiment [6] (setting [7]), 98% (active); in experiment [6] (setting [8]), 90% (active); in experiment [6] (at 50.0 µM) it was 91.6% (active).
For `COc1cc([C@@H]2c3cc4c(cc3[C@@H](OC3OC5CO[C@@H](c6cccs6)OC5C(O)C3O)[C@H]3COC(=O)[C@H]23)OCO4)cc(OC)c1O` (stereo not given in full), the growth inhibition is 74% (active) in experiment [1] (setting [7]); 96% (active) in experiment [1] (setting [8]); 86.6% (active) in experiment [1] (at 50.0 µM); 5% in experiment [2] (setting [7]); 92% (active) in experiment [2] (setting [8]); 74.8% (active) in experiment [2] (at 50.0 µM). In addition, the growth inhibition is 6% in experiment [3] (setting [7]); 77% (active) in experiment [3] (setting [8]); 63.7% in experiment [3] (at 50.0 µM); -3% in experiment [4] (setting [7]); 79% (active) in experiment [4] (setting [8]); 47.6% in experiment [4] (at 50.0 µM). Further, the growth inhibition in experiment [5] (setting [7]) is -2%; in experiment [5] (setting [8]), 74% (active); in experiment [5] (at 50.0 µM), 49.8%; in experiment [6] (setting [7]), 5%; in experiment [6] (setting [8]) it was 86% (active); in experiment [6] (at 50.0 µM), 64.7%.
